In the assay the test system is Lefty1. Put plainly: Lefty1 protein binding to printed compounds – biochemical, small-molecule microarray, 635/667 nm fluorescence, primary screen (AID 1139). The note with it: fluorescence 635/667, higher = more signal.
In turn, `COc1ccc([C@H]2OC[C@@H]3C[C@@H](Cc4ccccc4)C(=O)N32)cc1` displayed a composite z-score of 1.08.

Molecule `COCCCNC(=O)[C@@H]1c2ccccc2C(=O)N(Cc2ccccc2Cl)[C@H]1c1ccc(CO)cc1` showed a composite z-score of 0.753.

As to `O=C1C2C=CC(C(O)c3cccc4ccccc34)N(Nc3ccccc3F)C2C(=O)N1c1ccccc1` (stereo not given), the composite z-score turned out to be 0.345.

`COC(=O)[C@@]1(CCS(=O)(=O)c2ccccc2)N=C(c2ccc(OCCCO)cc2)O[C@H]1c1ccccc1CN=[N+]=[N-]` showed a composite z-score of 0.279.

`C=C[C@H](OC)[C@@H](OC(=O)Nc1ccc(OC)cc1)c1ccc(O)c(F)c1` returned a composite z-score of -0.288.

`C=CCC(OC(C)=O)[C@@H]1[C@@H](N(Cc2ccc(-c3ccccc3)cc2)C(=O)c2cccc3ccccc23)c2cc(OCCCO)ccc2N1C(=O)c1ccc(-c2ccccc2)cc1` (stereo not given in full) registered a composite z-score of -0.111.

In the case of `C=CCOC(=O)[C@H]1[C@@H]2C(=O)O[C@@H](c3ccccc3)[C@@H](c3ccccc3)N2[C@@H](c2ccc(OCCOC(=O)[C@H]3C[C@H]4C(=O)N[C@@H](CCCC[N+](C)(C)C)C(=O)N4[C@H]3c3ccc(O)cc3)cc2)[C@]12C(=O)Nc1ccc(I)cc12`, the composite z-score worked out at 1.27.

`COC(=O)[C@@]1(Cc2ccc(OC)cc2)[C@@H]2C(=CC(=O)[C@H]2CC(=O)C(=O)N2CCCC2)CN1C(=O)c1ccccc1` had a composite z-score of -0.319.

`C[C@H]1NC(=O)[C@@]23C(=O)N[C@@H](Cc4ccccc4)C2[C@H](C)[C@@]2(C)O[C@H]2C3/C=C/C/C=C\CNC(=O)[C@@H]2CCCN2C1=O` (stereo not given in full): the composite z-score was determined as 0.946.

Take `O=C(OCc1ccccc1)C1=CCC2c3[nH]c4ccccc4c3C(=O)C1N2S(=O)(=O)c1ccccc1[N+](=O)[O-]` (stereo not given): the composite z-score stood at 0.5.

For the molecule `COC(=O)[C@@]1(Cc2ccc(OC)cc2)[C@H]2c3cc(C(=O)N4CCCC4)n(Cc4ccc(C)c(F)c4F)c3C[C@H]2CN1C(=O)c1ccccc1`, the composite z-score was -0.161.

Molecule `C=CCOC(=O)[C@H]1[C@@H]2C(=O)O[C@@H](c3ccccc3)[C@@H](c3ccccc3)N2[C@@H](c2ccc(OCCOC(=O)[C@H]3C[C@H]4C(=O)N[C@@H](CCCCNC(C)=O)C(=O)N4[C@H]3c3cccc(OCCO)c3)cc2)[C@]12C(=O)Nc1ccccc12` returned a composite z-score of 1.08.

Take `CC(C)c1ccc(NN2C(C(O)c3ccc(B(O)O)cc3)C=CC3C(=O)N(c4ccccc4)C(=O)C32)cc1` (stereo not given): the composite z-score is 0.481.

With `CCCC=C(CCC)[C@@H](NC(=O)c1cccs1)c1ccc(C(F)(F)F)cc1`, the composite z-score came out at 0.735.

As to `COc1ccc(C#Cc2ccc3c(c2)[C@]2(C(=O)N3)[C@H](C(=O)Nc3nc4ccccc4s3)[C@H]3C(=O)O[C@H](c4ccccc4)[C@H](c4ccccc4)N3[C@@H]2c2ccc(O)cc2)cc1`, the composite z-score worked out at 1.72.

With `CCCCCCc1nc(-c2cc(C)c(OC)c(C)c2)cc2c1[Si](C(C)C)(C(C)C)OC2`, the composite z-score worked out at 0.275.

Molecule `COCCOC(=O)N1C(=O)[C@@]2(c3cc(C#Cc4ccc(OC)cc4)ccc31)[C@H](c1ccccc1OCCO)N1[C@H](c3ccccc3)[C@H](c3ccccc3)OC(=O)[C@H]1[C@@H]2C(=O)NC[C@H](O)c1ccccc1` yielded a composite z-score of 1.16.

Take `COC(=O)C(CC#Cc1ccc2c(c1)[C@]1(C(=O)N2)[C@H](c2ccc(OCCO)cc2)N2[C@H](c3ccccc3)[C@H](c3ccccc3)OC(=O)[C@H]2[C@@H]1C(=O)N1CCc2cc(OC)c(OC)cc2C1)C(=O)OC`: the composite z-score was 1.36.

`COCCOC(=O)N1C(=O)[C@@]2(c3cc(C#CCC(C(=O)OC)C(=O)OC)ccc31)[C@H](c1ccccc1OCCO)N1[C@H](c3ccccc3)[C@H](c3ccccc3)OC(=O)[C@H]1[C@@H]2C(=O)N1CCN(c2ncccn2)CC1` gave a composite z-score of 1.17.

As to `O=C(c1ccccc1)N1C(=O)[C@]2(COC(c3ccc(OCCCO)cc3)=N2)Cc2ccccc21`, the composite z-score was found to be 0.443.

Molecule `COc1ccc([Si](C)(C)[C@@H]2[C@@H](CCO)O[C@]3(C(=O)N(Cc4ccc(N(C=O)c5ccccc5)cc4)c4ccccc43)[C@H]2C)cc1` registered a composite z-score of 0.0434.

As for `O=C1c2ccccc2[C@](Cc2ccccc2I)(C(=O)NCC(F)(F)F)[C@H](c2ccc(CO)cc2)N1Cc1ccccc1Cl`, the composite z-score turned out to be 0.883.

Regarding `COCCOC(=O)N1C(=O)[C@@]2(c3cc(C#CCCO)ccc31)[C@H](C(N)=O)[C@H]1C(=O)O[C@H](c3ccccc3)[C@H](c3ccccc3)N1[C@@H]2c1ccc(O)cc1`, the composite z-score is -0.431.

On to `C=C(CCCC)/C(=C/C[C@@H](OC(=O)c1ccncc1)c1ccc(OCCO)cc1)c1cc(C(=O)OC)ccc1OC`, for which the composite z-score came out at 0.865.

On to `C=CCN1C(=O)[C@]2(O[C@H](CCn3cc([C@H](O)c4ccccc4)nn3)[C@@H]([Si](C)(C)c3ccc(OC)cc3)[C@@H]2C)c2ccccc21`, for which the composite z-score is -0.581.

The record behind these values is PubChem BioAssay.
